The text below walks through data of PubChem BioAssay (NCI).

Each structure is given as a SMILES string. This is part of a sample that, as a whole, favours compounds with a hit. Of some 83,000 tested, about 20% had one in any assay.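 In brief: 96-well plates, 48 h treatment, single concentration, percent growth endpoint.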 Unmarked numbers belong to inactive results. Calls of active or inactive are those of the source. The calls were made as follows: active = growth percent below 10; inactive = the rest.

The subject of this assay is HL-60(TB) leukemia. Nature of the assay: NCI-60 one-dose screen, 48 h (100 = growth as untreated, 0 = no growth, -100 = all killed). The conditions noted are these: 10 µM unless noted.
Turning to `CC(NCCC(c1ccccc1)c1ccccc1)c1ccccc1` (centres undefined), the growth is 14.6%.
The figure for `Cc1cccc(-n2c(C)nc3ccc(N4CCCNC4=O)cc3c2=O)c1` is 109%; for `O=C1NC(=O)C(c2cnc3ccccn23)=C1c1cn2c3c(cc(F)cc13)CN(C(=O)N1CCCCC1)CC2` it is 48.1%; for `CCN(CC)CCN1C(=O)c2c(c(C)c3c(oc4cc(O)ccc43)c2C)C1=O` it is -50.6% (active).
To `CN1CCN(c2ccc3nc(-c4ccc5nc(-c6ccc(O)cc6)[nH]c5c4)[nH]c3c2)CC1` belongs 40.9%; to `COc1ccc(-n2c(C(O)c3ccccc3)n[nH]c2=S)cc1` (centres undefined), 119%; to `COc1cc(C)cc2oc3oc(=O)c(C(=O)c4cc5cc(Br)ccc5o4)cc3c(=O)c12`, 103%.
The figure for `Cn1cc(-c2nnc(-c3cn(C)c4ncc(Br)cc34)s2)c2cc(Br)ccc21` is 106%; for `COc1ccc(CCN2C(=O)/C(=C/c3ccc(C4Oc5ccccc5C5CC(c6ccccc6)=NN54)cc3)SC2=S)cc1` (centres undefined) it is 97.7%.
As for `O=C(CCc1nnc2sc(OCc3ccccc3)nn12)c1nc2ccc([N+](=O)[O-])cc2[nH]1`, the growth is 97.9%.
With `CCCCCC(=O)Oc1ccc(/C(=C(\C)c2ccccc2)c2ccc(OCCN(CC)CC)cc2)cc1`, the growth is 33.9%.
The figure for `CCOC(=O)c1cc(C(=O)c2cc(OC)c(OC)c(OC)c2)n2ccccc12` is -24.6% (active); for `Cc1nc2ccccc2n1-c1ncnc2c1CC(C)c1ccccc1N2C` (centres undefined) it is 83.8%.
To `O=C(CN1CCOCC1)Nc1ccc2ncnc(Nc3ccc(Oc4cccc(C(F)(F)F)c4)c(Cl)c3)c2c1` belongs 70.1%.
